Pf growth 48h = Primary qHTS for delayed death inhibitors of the malarial parasite plastid, 48 hour incubation; P. falciparum luciferase growth in erythrocytes, 48 h; Potency, µM (titrated, usually from 28.7 µM), inactives show top-dose activity change, negative = inhibition, hits mostly inhibitors; hit rate 5.9% among 310,000; AID 504832, 2011; note: potency is the fitted concentration of half-maximal effect; % is set by controls: 0 for no effect and ±100 for the full control effect
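Erythrocytes infected with P. falciparum carrying an integrated firefly luciferase reporter (2% hematocrit, 0.1% parasitemia final) were exposed to compounds in RPMI 1640 with 0.5% Albumax at 37 C, 5% CO2. Growth inhibition was scored as reduced luminescence.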
HCMV antiviral = qHTS Assay for inhibitors of the human cytomegalovirus (HCMV). hit rate 4.5% among 410,000. HFF cells, HCMV-luciferase reporter, 72 h; stronger effect = lower value. activity change, negative = inhibition, % at 57.5 µM; in the data active = activity change below about -60%; inconclusive = no clear call, values can overlap the other calls; inactive = above about -39%; note: % is set by controls: 0 for no effect and ±100 for the full control effect
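Screen run at 2 compound doses on HFFs infected with reporter HCMV, MOI 1 PFU/cell. Luciferase activity from cell lysates at 72 h post infection gave inhibition relative to buffer-only and Salinomycin wells.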
Pf growth 96h = Primary qHTS for delayed death inhibitors of the malarial parasite plastid, 96 hour incubation | P. falciparum luciferase reporter growth, 96 h | Potency, µM (series often up to 28.7 µM), for inactives: top-dose activity change, negative = inhibition, usual class: inhibitors | hit rate 6.9% among 320,000 | AID 504834, 2011; note: potency is the fitted concentration of half-maximal effect; % is set by controls: 0 for no effect and ±100 for the full control effect
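Delayed-death screen, second-generation endpoint: infected erythrocytes, 2% hematocrit, 0.05% parasitemia final; 96 hours at 37 C, 5% CO2; luciferase detection reagent; luminescence decrease equals reduced growth.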
CHX counter = Cycloheximide Counterscreen for Small Molecule Inhibitors of Shiga Toxin; hit rate 12% among 300,000; cell reporter, cycloheximide protein synthesis inhibition counterscreen; AID 2314, 2010; max response, %; in the data active = max response mostly above about 13%, no sharp cut-off; inactive = mostly below about 14%; note: read at 38.3 µM for the half of the compounds with a filed dose; 0% is about no effect
Shiga inhibitor = A qHTS for Small Molecule Inhibitors of Shiga Toxin; AID 2315, 2010; Vero cells, Shiga toxin protein synthesis inhibition reporter; inhibition, % at 38.7 µM; hit rate 9.2% among 290,000; in the data active = inhibition mostly above about 28%, no sharp cut-off; inactive = mostly below about 43%; note: 0% is about no effect
An asterisk follows results filed as active; i = inactive; ? = inconclusive; nt = not tested or not shown. Hits are enriched below; roughly 20% of the tested compounds scored in any of these assays. Unless noted, calls come from the whole dose curve; as a rule, active = well fitted inhibition curve with a large enough effect; inconclusive = small, poorly fitted or top-dose-only effect, or another doubt; inactive = no such curve, though single readings can be large or run the other way.

SMILES | Pf growth 48h | HCMV antiviral | Pf growth 96h | CHX counter | Shiga inhibitor
Cc1noc(NS(=O)(=O)c2ccc(N/C=C\C(=O)c3ccc4c(c3)OCO4)cc2)c1C | 51.5% | 6.6 | ? | 37.0* | 72.2*
COc1ccc(N2CCN(C(=O)CNC(=O)c3nn(-c4ccc(OC)cc4)c(=O)c4ccccc34)CC2)cc1 | 0.0% | -24.1 | 14.7µM* | -3.4 | -2.3
CSc1ncc(C(=O)NCc2ccccc2)c(-c2ccccc2)n1 | nt | -0.3 | nt | nt | nt
Cc1ccc(NCc2nnc(SC(C)C(=O)N/N=C/c3ccc(C)o3)n2-c2ccccc2)cc1 (configuration not stated) | 16.7% | 1.7 | ? | -2.6 | -13.9
Cc1csc2c(SCC(=O)NNC(=O)C(Cl)Cl)ncnc12 | 3.29µM* | -23.2 | ? | 7.4 | 11.7
Cc1ccc(C)c(N2CCN(C(=O)C3CCN(S(=O)(=O)c4c(C)noc4C)CC3)CC2)c1 | ? | -68.4* | ? | -1.5 | 1.2
Cc1ccc(NS(=O)(=O)c2c(C)nc3sc(C)c(C)n3c2=O)cc1F | nt | -26.2 | nt | nt | nt
CC1(C(=O)Nc2cccc3ncccc23)CCN1C(=O)Cc1ccc(-c2ccccc2)cc1 (configuration not stated) | nt | -37.9 | nt | nt | nt
O=C(NCCN1CCOCC1)c1cc(-c2cccc(Cl)c2)on1 | 32.5% | -10.6 | ? | 1.1 | 37.5
CCCCNc1cnn(-c2ccccc2)c(=O)c1Cl | 47.9% | -21.2 | ? | 32.5* | 75.1*
COc1ccc(C(=O)NCCS(=O)(=O)NCCc2ccccc2)cc1 | 87.0% | 50.3 | 127.9% | nt | nt
COc1ccc(Nc2cc(C(=O)NCc3cccnc3)c3ccccc3n2)c(OC)c1 | 10.8% | nt | ? | 28.9 | 19.1
Cc1cccc(-c2nc(CS(=O)CC(=O)N3CCN(C)CC3)c(C)o2)c1 (configuration not stated) | nt | 35.7 | 7.38µM* | -5.3 | -12.3
N#CC(C#N)=NNc1ccc(OC(F)(F)F)cc1 | nt | nt | nt | 44.1* | 60.0*
COCCn1c(SC(C)C(=O)NCC2CCCO2)nc2sc3c(c2c1=O)CCC3 (configuration not stated) | ? | -23.4 | 8.28µM* | nt | nt
Nc1ccc(Nc2ccncc2)cc1 | nt | -12.7 | nt | nt | nt
C/C(=N\Nc1cccc2cccnc12)c1ccccc1O | 368.1% | 6.0 | i | 36.1* | 46.4*
COc1ccc(N(CC(=O)N2CCN(c3ccccc3F)CC2)S(=O)(=O)c2c(C)noc2C)cc1 | -14.4% | -5.9 | 5.86µM* | -1.2 | -4.6
CCOc1ccc(CNC(=O)CSc2nnc(C)c3c(C)n(-c4ccc(Cl)cc4)nc23)cc1 | nt | -12.3 | nt | nt | nt
CC(C)COc1cccc(C(=O)NC(=S)Nc2cccc(NC(=O)c3ccccc3Cl)c2)c1 | 7.0% | -4.9 | 1.6% | 1.1 | -6.8
Cc1ccc(CN(Cc2ccco2)C(=O)COc2ccc(Cl)cc2)o1 | nt | -34.9 | nt | nt | nt
CCOC(=O)c1ccc(NC(=O)CN2C(=O)CSC2=O)cc1 | 28.8% | -1.0 | nt | 23.3* | 59.3
CSc1ccc(C(=O)C2CCCN(S(=O)(=O)N(C)C)C2)cc1 (configuration not stated) | 1.7% | 1.1 | 23.9% | 0.5 | -1.1
COc1cc(C(=O)C(=O)N2CCN(c3ccc(C)cc3)CC2)cc2ccccc12 | nt | 6.4 | nt | nt | nt
O=C(O)CNC(=S)N(Cc1ccccc1)Cc1ccccc1F | 15.8% | -25.5 | 11.3% | -2.0 | -7.2
SMILES | Pf growth 48h | HCMV antiviral | Pf growth 96h | CHX counter | Shiga inhibitor
CCOC(=O)c1c(-c2ccccc2)n(C)c2ccc(O)cc12 | nt | -12.1 | ? | -3.4 | -7.7
CCc1ccc(NC(=S)N2CCCC(C(F)(F)F)C2)cc1 (configuration not stated) | 30.7% | -20.7 | 66.3% | 16.2* | 40.1
CN(c1ccc(C(=O)N2CCCCC2)cc1)S(C)(=O)=O | 6.8% | 3.2 | 44.3% | -2.6 | -15.8
O=C(O)c1ccc(N/N=C/c2ccc(-c3cccc(Cl)c3)o2)cc1 | 136.3% | 106.4 | 113.7% | 60.1* | 82.5*
CCOC(=O)N1CCN(C(=O)COc2cccc3c2CCN(CC)C3=O)CC1 | 4.4% | -7.5 | ? | -4.6 | -8.3
O=C(NCCc1ccc(F)cc1)c1ccc(Cl)c(S(=O)(=O)N2CCOCC2)c1 | 9.28µM* | ? | 11.7µM* | nt | nt
COc1cccc(-c2nnc(SCC(N)=O)n2-c2ccc(Cl)cc2)c1 | -1.7% | 41.7 | nt | -2.2 | -6.2
CCC1(c2ccc(F)cc2)NC(=O)N(CC(=O)Nc2cccc(S(=O)(=O)N3CCCCC3)c2)C1=O (configuration not stated) | ? | -39.4 | ? | nt | nt
C[C@@H]1CN([C@@H](C)CO)C(=O)c2cc(-c3ccncc3)cnc2O[C@H]1CN(C)C(=O)c1cccc(F)c1 | nt | 10.3 | nt | nt | nt
COCCn1c(C)cc(C(=O)COC(=O)c2cncc(Br)c2)c1C | 107.3% | -21.0 | 153.2% | 36.1* | 54.0*
COc1ccc(OCc2nn3c(Cn4cnc5ccccc54)nnc3s2)cc1 | ? | -68.2* | 32.3% | -5.8 | -18.7
Cn1nc(C(=O)N2CCCCC2)c2c1-c1ccccc1S(=O)(=O)C2 | 23.5% | 3.0 | 27.5% | 8.8 | 0.5
O=C(CN1CCCc2ccccc21)Nc1cc(S(=O)(=O)N2CCCC2)ccc1Cl | 13.1µM* | 0.0 | 8.28µM* | nt | nt
COc1cc2c(cc1OC)C(C(=O)Nc1ccccc1N1CCN(C)CC1)C1c3ccccc3CCN1C2=O (configuration not stated) | ? | -39.6 | 306.9% | -4.1 | 15.1
O=C(NCc1ccccn1)c1cc(-c2ccccc2Cl)nc2ccccc12 | 9.28µM* | 21.9 | ? | -4.8 | -13.1
COC1OC2COC(c3ccccc3)OC2C(O)C1NC(=O)c1ccccc1 (configuration not stated) | nt | 16.4 | nt | nt | nt
CCCN1CCC(=O)N([C@H](CSc2ccc(C)cc2)Cc2ccccc2)CC1 | 9.28µM* | -5.7 | 5.86µM* | -4.1 | -5.7
Cc1cc(Br)cc2c(C(=O)Nc3c(C)n(C)n(-c4ccccc4)c3=O)cc(-c3cccs3)nc12 | 0.0% | -62.9* | ? | 1.2 | -9.6
CCOc1ccc(CNc2ccc3c(c2)ncn3C)cc1 | -12.8% | 21.1 | 10.4µM* | 34.9* | 37.8*
O=C(c1ccc2c(c1)N(Cc1ccc(F)cc1)C(=O)c1ccccc1S2(=O)=O)N1CCCCC1 | nt | 42.8 | nt | nt | nt
Cc1cccc(C)c1NC(=O)c1cnn(-c2ccccc2)c1C | -21.7% | -0.4 | ? | 2.2 | -10.4

Compound activity as filed in PubChem BioAssay.
